# Measured values taken from article PMC11062922 (Nature Chemical Biology, 2023).
# Where two headings read alike, the source gives them in different places.
# Tests used:
# Parameters in all cases: species or system human, MV4-11 + K-562 + COLO205 + SK-N-BE2 + OVCAR-8
# CSNK2A1;CSNK2A3 = conditions: read-out: apparent Kd, n = 1
# FER = conditions: read-out: apparent Kd; compound concentrations:100 nM and 1000 nM (sheet 'Samples'); n = 1
# FES = conditions: read-out: apparent Kd; compound concentrations:100 nM and 1000 nM (sheet 'Samples'); n = 1
# GRK6 = conditions: read-out: apparent Kd; compound concentrations:100 nM and 1000 nM (sheet 'Samples'); n = 1
# IGF1R = conditions: read-out: apparent Kd; compound concentrations: 100 nM and 1000 nM (sheet 'Samples'), CATDS: 0.29362976208520802; n = 1
# INSR = conditions: read-out: apparent Kd; compound concentrations:100 nM and 1000 nM (sheet 'Samples'); n = 1
# PIM1 = conditions: read-out: apparent Kd; compound concentrations:100 nM and 1000 nM (sheet 'Samples'); n = 1
# PIM2 = conditions: read-out: apparent Kd; compound concentrations:100 nM and 1000 nM (sheet 'Samples'); n = 1
# TNK1 = conditions: read-out: apparent Kd, n = 1
# IARS = conditions: read-out: apparent Kd; compound concentrations:100 nM and 1000 nM (sheet 'Samples'); n = 1
# NQO1 = conditions: read-out: apparent Kd; compound concentrations:100 nM and 1000 nM (sheet 'Samples'); n = 1
# MAP2K2 = conditions: read-out: apparent Kd; compound concentrations:100 nM and 1000 nM (sheet 'Samples'); n = 1
# MAPK11 = conditions: read-out: apparent Kd, n = 1
# RAB6A;RAB6B = conditions: read-out: apparent Kd; compound concentrations:100 nM and 1000 nM (sheet 'Samples'); n = 1
# DCTPP1 = conditions: read-out: apparent Kd, compound concentrations: 100 nM and 1000 nM (sheet 'Samples'), n = 1
# PHKG2 = conditions: read-out: apparent Kd; compound concentrations: 100 nM and 1000 nM (sheet 'Samples'), CATDS: 0.27508455171149998; n = 1
# PIK3CG = conditions: read-out: apparent Kd; compound concentrations: 100 nM and 1000 nM (sheet 'Samples'), CATDS: 0.403949586222208; n = 1
# CSNK2A2 = conditions: read-out: apparent Kd; compound concentrations: 100 nM and 1000 nM (sheet 'Samples'), CATDS: 9.4804106529145699E-2; n = 1
# EPHA1 = conditions: read-out: apparent Kd; compound concentrations: 100 nM and 1000 nM (sheet 'Samples'), CATDS: 0.11031803480288301; n = 1
# IRAK3 = conditions: read-out: apparent Kd; compound concentrations: 100 nM and 1000 nM (sheet 'Samples'), CATDS: 0.28099060866519798; n = 1
# NTRK1 = conditions: read-out: apparent Kd; compound concentrations: 100 nM and 1000 nM (sheet 'Samples'), CATDS: 8.3524015841862198E-2; n = 1
# PIP4K2C = conditions: read-out: apparent Kd; compound concentrations: 100 nM and 1000 nM (sheet 'Samples'), CATDS: 8.5254217094438201E-2; n = 1
# RIPK2 = conditions: read-out: apparent Kd; compound concentrations: 100 nM and 1000 nM (sheet 'Samples'), CATDS: 0.49931357158944301; n = 1
# STK10 = conditions: read-out: apparent Kd; compound concentrations: 100 nM and 1000 nM (sheet 'Samples'), CATDS: 9.3066944796260806E-2; n = 1
# TGFBR2 = conditions: read-out: apparent Kd; compound concentrations: 100 nM and 1000 nM (sheet 'Samples'), CATDS: 0.10303622443246301; n = 1
# DJA1 = system: T1, DJA1; conditions: read-out: apparent Kd, compound concentrations: 100 nM and 1000 nM (sheet 'Samples'), n = 1
# T1 construct: gene DNAJA1
# GSK3A = conditions: read-out: apparent Kd; compound concentrations: 100 nM and 1000 nM (sheet 'Samples'), CATDS: 0.120025904024986; n = 1
# GSK3B = conditions: read-out: apparent Kd; compound concentrations: 100 nM and 1000 nM (sheet 'Samples'), CATDS: 0.13279399425104901; n = 1
# PRKCA = conditions: read-out: apparent Kd; compound concentrations: 100 nM and 1000 nM (sheet 'Samples'), CATDS: 0.251821387342202; n = 1
# PRKCB = conditions: read-out: apparent Kd; compound concentrations: 100 nM and 1000 nM (sheet 'Samples'), CATDS: 0.103783943133635; n = 1
# PRKCD = conditions: read-out: apparent Kd; compound concentrations: 100 nM and 1000 nM (sheet 'Samples'), CATDS: 0.10441574318923801; n = 1
# PRKCQ = conditions: read-out: apparent Kd; compound concentrations: 100 nM and 1000 nM (sheet 'Samples'), CATDS: 8.12008674931885E-2; n = 1
# RPS6KA6 = conditions: read-out: apparent Kd; compound concentrations: 100 nM and 1000 nM (sheet 'Samples'), CATDS: 0.17427412228003; n = 1
# DDR1 = conditions: read-out: apparent Kd; compound concentrations: 100 nM and 1000 nM (sheet 'Samples'), CATDS: 0.101729312677661; n = 1
# EGFR = conditions: read-out: apparent Kd; compound concentrations: 100 nM and 1000 nM (sheet 'Samples'), CATDS: 7.48044992603729E-2; n = 1
# HCK = conditions: read-out: apparent Kd; compound concentrations: 100 nM and 1000 nM (sheet 'Samples'), CATDS: 0.11641359939997301; n = 1
# LYN = conditions: read-out: apparent Kd; compound concentrations: 100 nM and 1000 nM (sheet 'Samples'), CATDS: 9.0520394407802393E-2; n = 1
# RIPK3 = conditions: read-out: apparent Kd; compound concentrations: 100 nM and 1000 nM (sheet 'Samples'), CATDS: 9.4746109979172405E-2; n = 1
# TAOK3 = conditions: read-out: apparent Kd; compound concentrations: 100 nM and 1000 nM (sheet 'Samples'), CATDS: 7.5717255281347595E-2; n = 1
# YES1 = conditions: read-out: apparent Kd; compound concentrations: 100 nM and 1000 nM (sheet 'Samples'), CATDS: 0.13069382201385599; n = 1
# [1] = compound concentrations:100 nM and 1000 nM (sheet 'Samples')
smiles,measurement,setting,value
COc1cc2c(cc1Nc1nc(Nc3ccsc3C(N)=O)c3cc[nH]c3n1)N(C(=O)CN(C)C)CCC2(C)C [GSK2163632A],potency estimated from few doses,CSNK2A1;CSNK2A3; [1],1950 nM
same,potency estimated from few doses,FER,82.7 nM
same,potency estimated from few doses,FES,212 nM
same,potency estimated from few doses,GRK6,2050 nM
same,potency estimated from few doses,IGF1R,22 nM
same,potency estimated from few doses,INSR,6.22 nM
same,potency estimated from few doses,PIM1,647 nM
same,potency estimated from few doses,PIM2,1920 nM
same,potency estimated from few doses,TNK1; [1],599 nM
Fc1ccc(-c2ncn(C3CCNCC3)c2-c2ccnc(Oc3ccc(Oc4ccccc4)cc3)n2)cc1 [SB-245392],potency estimated from few doses,IARS,2110 nM
same,potency estimated from few doses,NQO1,1710 nM
CCc1ccc(Oc2nccc(-c3c(-c4ccc(F)cc4)ncn3C3CCNCC3)n2)cc1 [SB-242719],potency estimated from few doses,MAP2K2,2280 nM
same,potency estimated from few doses,MAPK11; [1],779 nM
same,potency estimated from few doses,RAB6A;RAB6B,1360 nM
O=[N+]([O-])c1ccc2c(c1)C(c1ccccc1Cl)=Nc1c[nH]nc1N2 [RO0117162-000],potency estimated from few doses,DCTPP1; CATDS: 0.34611685739606901,1450 nM
same,potency estimated from few doses,PHKG2,2440 nM
same,potency estimated from few doses,PIK3CG,1090 nM
COc1cc(Nc2nccc(Nc3ccc4c(C)n[nH]c4c3)n2)cc(OC)c1OC [GW612286X],potency estimated from few doses,"CSNK2A1;CSNK2A3; compound concentrations: 100 nM and 1000 nM (sheet 'Samples'), CATDS: 8.5666768683209493E-2",1870 nM
same,potency estimated from few doses,CSNK2A2,1370 nM
same,potency estimated from few doses,EPHA1,909 nM
same,potency estimated from few doses,IRAK3,122 nM
same,potency estimated from few doses,NTRK1,2040 nM
same,potency estimated from few doses,PIP4K2C,1900 nM
same,potency estimated from few doses,RIPK2,46.6 nM
same,potency estimated from few doses,STK10,1450 nM
same,potency estimated from few doses,TGFBR2,1090 nM
Cn1cc(C2=C(c3cn(CCCCN)c4ccccc34)C(=O)NC2=O)c2ccccc21 [RO0317888-000],potency estimated from few doses,DCTPP1; CATDS: 8.2242786873404694E-2,1870 nM
same,potency estimated from few doses,DJA1; CATDS: 8.5163737412021906E-2,1670 nM
same,potency estimated from few doses,GSK3A,700 nM
same,potency estimated from few doses,GSK3B,570 nM
same,potency estimated from few doses,PRKCA,200 nM
same,potency estimated from few doses,PRKCB,970 nM
same,potency estimated from few doses,PRKCD,956 nM
same,potency estimated from few doses,PRKCQ,1960 nM
same,potency estimated from few doses,RPS6KA6,351 nM
O=C(Nc1cccc(-c2nn3ncccc3c2-c2ccnc(Nc3ccccc3)n2)c1)c1c(F)cccc1F [GSK198271A],potency estimated from few doses,DDR1,711 nM
same,potency estimated from few doses,DJA1; CATDS: 0.31646295058989898,111 nM
same,potency estimated from few doses,EGFR,1600 nM
same,potency estimated from few doses,HCK,537 nM
same,potency estimated from few doses,LYN,933 nM
same,potency estimated from few doses,"MAPK11; compound concentrations: 100 nM and 1000 nM (sheet 'Samples'), CATDS: 7.53995695049028E-2",1560 nM
same,potency estimated from few doses,RIPK3,836 nM
same,potency estimated from few doses,TAOK3,1540 nM
same,potency estimated from few doses,"TNK1; compound concentrations: 100 nM and 1000 nM (sheet 'Samples'), CATDS: 0.107193891906807",635 nM
same,potency estimated from few doses,YES1,431 nM
